The text below walks through data of PubChem BioAssay (NCATS).

Results filed as inconclusive are left out. Where a call stands in place of a potency, no number is given. Activity calls are given as the source filed them. The call rests on the fitted dose curve; in most records, active means well fitted inhibition curve with a large enough effect; inconclusive means small, poorly fitted or top-dose-only effect; inactive means flat fitted curve, though single readings scatter.
Potency means the concentration at half of the fitted maximal effect.

In this assay the test system is SC27B. In words: qHTS profiling for inhibitors of Plasmodium falciparum proliferation (AID 504749). Further: nearly all actives have a fitted effect of over 60% in size. As to conditions: P. falciparum in erythrocytes, SYBR Green DNA, 72 h; series mostly up to 28.7 µM. The gist of the method:
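Each compound contacts P. falciparum-infected red blood cells for 72 h at 37 C; lysis buffer (Tris, EDTA, saponin, Triton X, SYBR Green I) is added and fluorescence measured next morning; values normalized to controls.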
For the compound `COc1cc(O)c(C(=O)c2ccccc2)cc1S(=O)(=O)O`, the Potency result was “inactive”.

For `C[N+]1(C)CCC(=C(c2ccccc2)c2ccccc2)CC1`, the Potency result is “inactive”.

Take `CCN(CC)CCOC(=O)C1(c2ccccc2)CCCC1`: the Potency result was “inactive”.

As to `CCC(CC)(CC(=O)Nc1cccc(/C=C/c2nc(C3CCC3)cs2)c1)C(=O)O`, the Potency entry is “inactive”.

Regarding `NCc1ccccc1Sc1ccccc1CO`, the Potency entry was “inactive”.

Consider `C#C[C@]1(OC(C)=O)CC[C@H]2[C@@H]3CCC4=C/C(=N/O)CC[C@@H]4[C@H]3CC[C@@]21CC`, for which the Potency result is “inactive”.

As to `O=[N+]([O-])c1cccc(S(=O)(=O)NCCNS(=O)(=O)c2cccc([N+](=O)[O-])c2)c1`, the Potency entry is “inactive”.

As for `Cc1ncc(CO)c(C=O)c1O`, the Potency result is “inactive”.

As for `CC(C)[N+](C)(C)CC(O)COc1cccc2ccccc12` (stereo unspecified), the Potency entry was “inactive”.

Regarding `CC(=O)O[C@H]1C[C@@H]2CC[C@@H]3[C@H](CC[C@@]4(C)[C@H]3C[C@H]([N+]3(C)CCCCC3)[C@@H]4OC(C)=O)[C@@]2(C)C[C@@H]1N1CCCCC1`, the Potency result was “inactive”.

On to `CCNC(=O)NCc1cccc(Cl)c1`, for which the Potency result was “inactive”.

Take `CCOc1ccccc1OCCN[C@H](C)Cc1ccc(OC)c(S(N)(=O)=O)c1`: the Potency result was “inactive”.

For the compound `CC(=O)O[C@]1(C(C)=O)CC[C@H]2[C@@H]3C=C(Cl)C4=CC(=O)CC[C@]4(C)[C@H]3CC[C@@]21C`, the Potency is 8.91 µM (active).

For the compound `CCOC(=O)Nc1ccc2c(c1)N(C(=O)CCN1CCOCC1)c1ccccc1S2`, the Potency entry was “inactive”.

With `CC[N+](C)(CC)CCOC(=O)C(O)(c1ccccc1)C1CCCCC1` (stereo unspecified), the Potency entry is “inactive”.

In the case of `CC(C)=CCOc1ccc(/C=C/C(=O)c2ccc(OCC=C(C)C)cc2OCC(=O)O)cc1`, the Potency entry is “inactive”.
